Assay results taken from PubChem BioAssay (EPA / NIEHS).
Activity calls are given as the source filed them. The calls were made as follows: active = hit-call score of the fitted dose curve at least 0.9, where 1 is the maximum; inactive = score below 0.9.

The molecules below were run on Insulin Like Growth Factor 1 (IGF1), IGF1 (gene 3479) (assay: LTEA_HepaRG_IGF1: Life Technologies and Expression Analysis (LTEA) Assay for Insulin Like Growth Factor 1 (IGF1) using HepaRG (AID 2283506)). Conditions: mRNA level, 48 h; actives raise or lower the signal.
Procedure: LTEA_HepaRG is a cell based, multiplexed-readout assay that uses HepaRG, a human liver cell line, with measurements taken at 48 hours after chemical dosing on a 96-well plate.LTEA_HepaRG_IGF1 is one of 102 assay component(s) measured in the LTEA HepaRG cell culture assay. It is a marker of Cell proliferation, survival, death.Data from the assay component LTEA_HepaRG_IGF1 was analyzed into 1 endpoint. This assay endpoint, LTEA_HepaRG_IGF1, was analyzed with bidirectional fitting relative to DMSO as the negative control and baseline of activity. Using a type of inducible reporter, measures of mRNA induction for gain or loss-of-signal activity can be used to understand regulation of transcription factor activity. To generalize the intended target to other relatable targets, this assay endpoint is annotated to the growth factor intended target family, where the subfamily is insulin-like.
A total of 1060 chemcials from the ToxCast library were tested in eight-point concentration-response experiments. Cell culture and cytotoxicity assays were conducted at Thermo Fisher Scientific's Custom Services facility (Madison, WI). A single lot of human HepaRG cells (Thermo Fisher Scientific, Frederick, MD) was used for the cell culture experiments. 96-well format collagen type I coated plates of human HepaRG cells were prepared using established methods. Briefly, cryopreserved HepaRG cells were thawed, plated at a density of approximately 100,000 cells/well in HepaRG Thaw, Plate, and General Purpose media (HPRG770, Thermo Fisher Scientific), and incubated for 48 hours. 0.5% DMSO was selected as vehicle control to balance the requisite need of DMSO in HepaRG cultures to maintain differentiation (for example, baseline metabolism, proportions of hepatocytes vs. cholangiocytes), while enabling further hepatic receptor pathway activation (for example, PXR and CAR) in response to chemical exposure. 48 hours after plating, the culture medium was replaced with HepaRG Serum-Free Incudtion Media. Cells were exposed to each test chemical in duplicate and maintained in CO2 incubators for another 48 hours. Chemical plates were thawed to room temperature and 200x concentrations of treatment groups were prepared. 8-point conentration-reponse curves were made with the highest exposure at 100 uM, followed by half-log dilutions, all in 0.5% DMSO. Each test plate contained variouse controls, induction positive controls (1mM phenobarbital), cytotoxicity positive controls ([…] aflatoxin B1), vehicle controls (0.5% DMSO), and total lysis controls (0.5% DMSO). Cell morphology images were taken using an Essen IncuCyte FLR automated microscope, with six 96-well plates imaged in about 24 minutes. Images were captured and exported and JPEG files. Spent culture media was transfered to black-well plates for the LDH assay, and remaining media was sorted at -80 C for later use. Cells were treated with RLT buffer and frozen until shipped for gene expression analysis. Total RNA was isolated from the cell suspension in 75 uL of Buffer RLT (Qiagen, Germantown, MD 20874) by Quintiles/Expression Analysis (Durham, NC) using a custom isolation procedure. Total RNA from each plate well was transferred to a preamplification plate. Fluidigm's 96.96 Dynamic ArrayTM (Fluidigm, Amsterdam, the Netherlands) technology was used for gene expression analyses by quantitative reverse transcription polymerase chain reaction (qRT-PCR, performed by Quintiles/Expression Analysis, Durham, NC)89. Standard TaqManTM Assays (Applied Biosystems/ThermoFisher Scientific, Foster City, CA) were used to assess the expression of 93 genes selected based on their selectivity and sensitivity to important hepatic receptors known to be modulated by environmental chemicals; importance in human hepatocyte functionality; and hepatotoxicity. […]

| SMILES | outcome | AC50 |
| --- | --- | --- |
| Cc1cc(C)cc(C)c1 | inactive |  |
| Oc1c(Cl)cc(Cl)cc1Cl | inactive |  |
| CN(C)C(=S)S | inactive |  |
| N#Cc1cccnc1 | inactive |  |
| Clc1cccc(Cl)c1 | inactive |  |
| COc1ccccc1N | inactive |  |
| CC(C)(C)c1ccccc1O | inactive |  |
| OCCN(CCO)CCO | inactive |  |
| Clc1cccc(Cl)c1Cl | inactive |  |
| O=C(N[C@H]1CN2CCC1CC2)c1ccc2c(c1)OCCO2 | inactive |  |
| CCCCCCCCCCCCc1cccc(S(=O)(=O)O)c1 | inactive |  |
| O=C(O)C1(c2ccc3c(c2)OC[C@H](Cc2ccc(-c4ccccc4)cc2)[C@H]3O)CCCC1 |  | 15.8 µM (active) |
| Oc1cc(Cl)c(Cl)cc1Cl | inactive |  |
| CC(C)O.CC(C)O.OCCN(CCO)CCO.OCCN(CCO)CCO.[Ti] | inactive |  |
